Source: PubChem BioAssay (EPA / NIEHS)
Results filed as inconclusive are left out. Active and inactive are the calls of the source. Rule for the calls, unless noted: active = hit-call score of the fitted dose curve at least 0.9, where 1 is the maximum; inconclusive = response in the unintended direction; inactive = score below 0.9.

Experiments:
[1] = read-out: Glyceraldehyde-3-phosphate dehydrogenase (Homo sapiens) (UniProt P04406); test: CLD_GAPDH_6hr: CellzDirect (CLD) Gene Expression Assay for Baseline Control (Glyceraldehyde 3-phosphate dehydrogenase) at 6 hours (AID 2283681);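 note: active means increased signal relative to DMSO vehicle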
Procedure, shortened: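 GAPDH baseline-control readout from qNPA (S1 nuclease digestion, probe hybridization, chemiluminescence) in lysates of cultured human hepatocytes harvested 6 h post-dosing. Chemicals tested at multiple concentrations versus 0.2% DMSO vehicle; microscopy-based cytotoxicity flagged yes/no.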

[2] = read-out: ABC Transporter (ABCB1), ABCB1 (gene 5243); test: CLD_ABCB1_24hr: CellzDirect (CLD) Gene Expression Assay for ABC Transporter (ABCB1) at 24 hours (AID 2283684);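 for AC50: potency for increase in ABCB1 mRNA relative to DMSO vehicle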
Procedure, shortened: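 ABCB1 mRNA induction versus 0.2% DMSO vehicle was read by qNPA chemiluminescence at 24 h. Cultured human hepatocytes from two donor preparations received daily fresh dosing, and phase-contrast cytotoxicity calls were annotated alongside the data.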

[3] = read-out: Broad substrate specificity ATP-binding cassette transporter ABCG2 (Homo sapiens) (UniProt Q9UNQ0); test: CLD_ABCG2_24hr: CellzDirect (CLD) Gene Expression Assay for ABC Transporter (ABCG2) at 24 hours (AID 2283685)
Procedure, shortened: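 ABCG2 mRNA induction, read as gain of chemiluminescent signal over 0.2% DMSO, was measured by quantitative nuclease protection at 24 h. Cultured human liver hepatocytes were given fresh dosing solutions of test chemicals at several concentrations each day.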

[4] = read-out: Cytochrome P450 3A4 (Homo sapiens) (UniProt P08684); test: CLD_CYP3A4_24hr: CellzDirect (CLD) Gene Expression Assay for xenobiotic metabolism (CYP3A4) at 24 hours (AID 2283689)
Procedure, shortened: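 CYP3A4 mRNA induction read by quantitative nuclease protection (chemiluminescence) 24 hr after dosing. Cultured human hepatocytes (two donor preparations) treated daily, vehicle 0.2% DMSO; phase-contrast morphology annotates cytotoxicity.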

[5] = read-out: Glyceraldehyde-3-phosphate dehydrogenase (Homo sapiens) (UniProt P04406); test: CLD_GAPDH_24hr: CellzDirect (CLD) Gene Expression Assay for Baseline Control (Glyceraldehyde 3-phosphate dehydrogenase) at 24 hours (AID 2283692)
Procedure, shortened: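 GAPDH baseline-control readout: qNPA chemiluminescent mRNA signal in human primary hepatocytes harvested 24 h after daily dosing, normalised to 0.2% DMSO with positive fitting direction; cytotoxicity annotated by phase-contrast morphology.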

[6] = read-out: alkyl and aryl transferase (GSTA2), GSTA2 (gene 2939); test: CLD_GSTA2_24hr: CellzDirect (CLD) Gene Expression Assay for alkyl and aryl transferase (GSTA2) at 24 hours (AID 2283693)
Procedure, shortened: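 GSTA2 transcript levels were quantified by quantitative nuclease protection assay in primary human hepatocytes 24 h after daily dosing with fresh solutions at multiple concentrations; 0.2% DMSO vehicle as baseline, cytotoxicity flagged morphologically.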

[7] = read-out: ABC Transporter (ABCB1), ABCB1 (gene 5243); test: CLD_ABCB1_48hr: CellzDirect (CLD) Gene Expression Assay for ABC Transporter (ABCB1) at 48 hours (AID 2283695)
Procedure, shortened: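 ABCB1 mRNA was measured by quantitative nuclease protection assay (chemiluminescence) 48 h after dosing. Human hepatocyte cultures from two separate donors received fresh dosing solutions daily for two days, with 0.2% DMSO as vehicle. Positive-direction fit against DMSO.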

[8] = read-out: Cytochrome P450 3A4 (Homo sapiens) (UniProt P08684); test: CLD_CYP3A4_48hr: CellzDirect (CLD) Gene Expression Assay for xenobiotic metabolism (CYP3A4) at 48 hours (AID 2283698)
Procedure, shortened: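 CYP3A4 induction read by qNPA chemiluminescence after 48 h, with fresh dosing solutions on consecutive days, in cultured human hepatocytes (two donors). Vehicle 0.2% DMSO as baseline; microscopy-based cytotoxicity annotated yes/no alongside data.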

[9] = read-out: Cytochrome P450 2C19 (Homo sapiens) (UniProt P33261); test: CLD_CYP2C19_48hr: CellzDirect (CLD) Gene Expression Assay for xenobiotic metabolism (CYP2C19) at 48 hours (AID 2283700);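 note: fitted upward so actives raise CYP2C19 mRNA above the 0.2% DMSO vehicle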
Procedure, shortened: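 CYP2C19 mRNA induction read by chemiluminescent quantitative nuclease protection assay after 48 h, with fresh compound added daily for two days to cultured human liver hepatocytes. Activity fitted upward against 0.2% DMSO vehicle.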

[10] = read-out: Cytochrome P450 2C9 (Homo sapiens) (UniProt P11712); test: CLD_CYP2C9_48hr: CellzDirect (CLD) Gene Expression Assay for xenobiotic metabolism (CYP2C9) at 48 hours (AID 2283701; active = hit-call score of the fitted dose curve at least 0.9, where 1 is the maximum; inactive = score below 0.9)
Procedure, shortened: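 mRNA level measured by quantitative nuclease protection (S1 digestion, chemiluminescent detection) in lysates of human primary hepatocytes exposed 48 h with daily re-dosing. Induction fitted positively versus 0.2% DMSO; morphology-based cytotoxicity flagged yes/no.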

[11] = read-out: xenobiotic metabolism (CYP1A2), CYP1A2 (gene 1544); test: CLD_CYP1A2_24hr: CellzDirect (CLD) Gene Expression Assay for xenobiotic metabolism (CYP1A2) at 24 hours (AID 2283683)
Procedure, shortened: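 CYP1A2 mRNA induction measured by quantitative nuclease protection (chemiluminescent) in human primary hepatocytes 24 h after multi-concentration chemical dosing with daily fresh solutions. DMSO (0.2%) baseline; positive-direction fitting; morphology-based cytotoxicity noted.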

[12] = read-out: Cytochrome P450 2B6 (Homo sapiens) (UniProt P20813); test: CLD_CYP2B6_24hr: CellzDirect (CLD) Gene Expression Assay for xenobiotic metabolism (CYP2B6) at 24 hours (AID 2283686)
Procedure, shortened: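 qNPA chemiluminescent measurement of mRNA at 24 hours in human primary hepatocyte cultures from two donor preparations, with daily fresh dosing and 0.2% DMSO vehicle as baseline. Morphology-based cytotoxicity flagged yes/no.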

[13] = read-out: xenobiotic metabolism (CYP2C9), CYP2C9 (gene 1559); test: CLD_CYP2C9_24hr: CellzDirect (CLD) Gene Expression Assay for xenobiotic metabolism (CYP1A2) at 24 hours (AID 2283688);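 for AC50: potency for induction meaning a rise in CYP2C9 mRNA over DMSO vehicle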
Procedure, shortened: (§1)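 Induction of CYP2C9 mRNA was quantified by quantitative nuclease protection assay (chemiluminescence), gain of signal versus 0.2% DMSO vehicle, 24 h after dosing. Human primary hepatocytes (two donors) received fresh chemical daily at multiple concentrations; morphology-based cytotoxicity flagged yes/no.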

[14] = read-out: HMG-CoA synthase (HMGCS2), HMGCS2 (gene 3158); test: CLD_HMGCS2_24hr: CellzDirect (CLD) Gene Expression Assay for HMG-CoA synthase (HMGCS2) at 24 hours (AID 2283691)
Procedure, shortened: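 qNPA with S1 nuclease digestion and chemiluminescent detection gave HMGCS2 transcript levels, fitted upward against 0.2% DMSO vehicle. Cultured human hepatocytes (two donors) received fresh compound daily and were harvested at 24 h; phase-contrast morphology flagged cytotoxicity.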

[15] = read-out: Cytochrome P450 2B6 (Homo sapiens) (UniProt P20813); test: CLD_CYP2B6_48hr: CellzDirect (CLD) Gene Expression Assay for xenobiotic metabolism (CYP2B6) at 48 hours (AID 2283699);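 note: actives raise transcript level above DMSO so potency reflects induction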
Procedure, shortened: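 CYP2B6 transcript induction, read by quantitative nuclease protection (S1 digestion, chemiluminescent detection) 48 h after dosing, is fitted upward against 0.2% DMSO. Cultured human liver primary cells, two donor preparations, received fresh chemical daily over multiple concentrations.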

[16] = CLD_ACTIN_48hr: CellzDirect (CLD) Gene Expression Assay for Baseline Control (Actin) at 48 hours (AID 2283702)
Procedure, shortened: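 Background-control actin mRNA read by qNPA chemiluminescence at 48 h. Human hepatocyte cultures from two donors received fresh multi-concentration chemical doses daily for two days; 0.2% DMSO served as vehicle baseline.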

[17] = read-out: Cytochrome P450 2C9 (Homo sapiens) (UniProt P11712); test: CLD_CYP2C9_24hr: CellzDirect (CLD) Gene Expression Assay for xenobiotic metabolism (CYP2C9) at 24 hours (AID 2283688);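 for AC50: potency for induction meaning a rise in CYP2C9 mRNA over DMSO vehicle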
Procedure, shortened: as §1

[18] = read-out: sulfotransferase (SULT2A), SULT2A1 (gene 6822); test: CLD_SULT2A_24hr: CellzDirect (CLD) Gene Expression Assay for sulfotransferase (SULT2A) at 24 hours (AID 2283694)
Procedure, shortened: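 mRNA is measured by qNPA: probe hybridisation, S1 nuclease digestion, chemiluminescence, in lysates from human primary hepatocytes harvested 24 h after daily dosing. Vehicle was 0.2% DMSO. Phase-contrast microscopy flagged cytotoxicity (yes/no).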

[19] = read-out: glucuronosyltransferase (UGT1A1), UGT1A1 (gene 54658); test: CLD_UGT1A1_24hr: CellzDirect (CLD) Gene Expression Assay for glucuronosyltransferase (UGT1A1) at 24 hours (AID 2283696)
Procedure, shortened: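 UGT1A1 transcript induction was measured by quantitative nuclease protection assay (chemiluminescence) in human hepatocyte cultures 24 h after daily fresh dosing, with 0.2% DMSO as vehicle and baseline.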

Measured: AC50

Cytochrome P450 3A4 (Homo sapiens), sequence (P08684 whole entry, looked up): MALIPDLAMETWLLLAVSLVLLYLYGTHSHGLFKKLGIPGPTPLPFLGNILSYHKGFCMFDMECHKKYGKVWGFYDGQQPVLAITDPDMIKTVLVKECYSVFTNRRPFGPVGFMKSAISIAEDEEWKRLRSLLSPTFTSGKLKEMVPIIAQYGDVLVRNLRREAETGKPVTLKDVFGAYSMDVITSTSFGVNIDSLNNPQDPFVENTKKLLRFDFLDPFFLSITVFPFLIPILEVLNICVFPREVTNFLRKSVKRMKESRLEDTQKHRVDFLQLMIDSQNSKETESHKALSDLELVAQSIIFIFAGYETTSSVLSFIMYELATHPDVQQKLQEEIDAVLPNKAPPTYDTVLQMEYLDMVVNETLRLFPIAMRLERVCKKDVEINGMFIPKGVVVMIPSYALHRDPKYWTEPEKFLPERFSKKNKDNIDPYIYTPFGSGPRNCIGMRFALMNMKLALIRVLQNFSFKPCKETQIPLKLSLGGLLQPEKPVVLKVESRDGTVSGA
Cytochrome P450 2C19 (Homo sapiens), sequence (P33261 whole entry, looked up): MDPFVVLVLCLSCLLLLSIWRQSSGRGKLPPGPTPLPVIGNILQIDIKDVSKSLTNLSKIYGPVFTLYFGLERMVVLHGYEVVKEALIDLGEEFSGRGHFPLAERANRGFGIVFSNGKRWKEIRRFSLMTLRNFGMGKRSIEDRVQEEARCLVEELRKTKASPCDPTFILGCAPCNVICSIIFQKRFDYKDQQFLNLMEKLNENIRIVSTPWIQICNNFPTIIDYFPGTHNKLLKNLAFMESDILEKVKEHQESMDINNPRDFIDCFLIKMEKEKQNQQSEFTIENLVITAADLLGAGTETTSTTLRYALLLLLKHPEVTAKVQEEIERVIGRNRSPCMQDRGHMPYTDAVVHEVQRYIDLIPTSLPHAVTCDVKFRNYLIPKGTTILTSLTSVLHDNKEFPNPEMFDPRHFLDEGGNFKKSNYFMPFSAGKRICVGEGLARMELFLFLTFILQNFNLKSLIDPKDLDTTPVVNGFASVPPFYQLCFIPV
Broad substrate specificity ATP-binding cassette transporter ABCG2 (Homo sapiens), sequence (Q9UNQ0 whole entry, looked up): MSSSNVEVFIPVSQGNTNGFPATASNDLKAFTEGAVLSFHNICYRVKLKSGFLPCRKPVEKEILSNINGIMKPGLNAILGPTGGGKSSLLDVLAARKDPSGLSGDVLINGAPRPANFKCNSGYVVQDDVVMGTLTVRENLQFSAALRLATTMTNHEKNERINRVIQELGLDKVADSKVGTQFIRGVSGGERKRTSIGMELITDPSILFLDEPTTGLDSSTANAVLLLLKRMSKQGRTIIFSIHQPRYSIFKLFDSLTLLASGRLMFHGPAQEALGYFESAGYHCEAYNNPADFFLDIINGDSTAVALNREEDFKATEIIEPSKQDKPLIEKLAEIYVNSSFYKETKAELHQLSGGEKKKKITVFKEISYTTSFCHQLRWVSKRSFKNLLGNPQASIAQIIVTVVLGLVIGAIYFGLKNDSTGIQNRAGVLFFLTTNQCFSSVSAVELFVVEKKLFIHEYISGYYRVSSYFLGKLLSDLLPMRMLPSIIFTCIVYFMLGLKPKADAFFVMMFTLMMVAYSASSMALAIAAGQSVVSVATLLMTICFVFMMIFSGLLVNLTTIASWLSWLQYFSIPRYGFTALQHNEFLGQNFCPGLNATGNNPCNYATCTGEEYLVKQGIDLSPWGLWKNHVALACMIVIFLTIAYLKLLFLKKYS
Glyceraldehyde-3-phosphate dehydrogenase (Homo sapiens), sequence (P04406 whole entry, looked up): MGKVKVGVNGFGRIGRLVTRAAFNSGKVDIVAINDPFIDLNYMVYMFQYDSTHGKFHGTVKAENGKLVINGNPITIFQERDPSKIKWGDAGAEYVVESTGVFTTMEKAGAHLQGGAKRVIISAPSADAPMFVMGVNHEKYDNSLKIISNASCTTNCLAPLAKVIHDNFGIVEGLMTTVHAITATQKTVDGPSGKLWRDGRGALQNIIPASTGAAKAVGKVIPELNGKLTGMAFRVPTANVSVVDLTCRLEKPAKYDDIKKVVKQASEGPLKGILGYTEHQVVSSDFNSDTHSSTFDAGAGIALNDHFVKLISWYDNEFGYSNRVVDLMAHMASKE

CC1(C)CON(Cc2ccccc2Cl)C1=O
inactive: [1] | [2] | [3] | [5] | [6] | [7] | [9] | [10]
active: [4] 20 µM | [8] 5.13 µM

CS(=O)(=O)c1ccc(C(=O)C2C(=O)CCCC2=O)c([N+](=O)[O-])c1
inactive: [1] | [11] | [2] | [12] | [4] | [14] | [5] | [6] | [15] | [9] | [10] | [16]
active: [13] 0.000305 µM

CCOc1nc(C(Cl)(Cl)Cl)ns1
inactive: [1] | [2] | [3] | [17] | [4] | [5] | [6] | [8] | [10] | [16]

CCCCOCN(C(=O)CCl)c1c(CC)cccc1CC
active: [12] 1.11 µM
inactive: [1] | [11] | [2] | [17] | [4] | [6] | [18] | [16]

Cc1ccc(N=CN(C)C=Nc2ccc(C)cc2C)c(C)c1
active: [2] 28.2 µM
inactive: [1] | [3] | [12] | [5]

C=C(C)CN(CC)c1c([N+](=O)[O-])cc(C(F)(F)F)cc1[N+](=O)[O-]
inactive: [1] | [2] | [3] | [17] | [5] | [6] | [9] | [16]
active: [4] 5.33 µM | [8] 3.97 µM

CCCC(=NOCC)C1=C(O)CC(CC(C)SCC)CC1=O (configuration not stated)
inactive: [1] | [2] | [3] | [17] | [5] | [19] | [9] | [10] | [16]
active: [12] 28.9 µM | [4] 32.9 µM | [8] 20 µM

CC(C)Oc1cccc(NC(=O)c2ccccc2C(F)(F)F)c1
inactive: [1] | [2] | [3] | [17] | [19] | [9] | [10]

Cc1cnc(C2=NC(C)(C(C)C)C(=O)N2)c(C(=O)O)c1 (configuration not stated)
inactive: [1] | [2] | [3] | [12] | [17] | [4] | [5] | [6] | [19] | [10] | [16]

COc1ccc(-c2ccccc2)cc1NNC(=O)OC(C)C
inactive: [1] | [2] | [3] | [4] | [5] | [6] | [15] | [9] | [16]

CO/N=C(/C1=NOCCO1)c1ccccc1Oc1ncnc(Oc2ccccc2Cl)c1F
active: [15] 1.89 µM
inactive: [1] | [11] | [2] | [3] | [17] | [4] | [5] | [6] | [7] | [9] | [10] | [16]

COP(=S)(OC)SCn1nnc2ccccc2c1=O
inactive: [1] | [2] | [3] | [17] | [6] | [10]
active: [12] 4.46 µM | [4] 20 µM | [8] 12.8 µM

N#Cc1c(Cl)cccc1Cl
inactive: [1] | [2] | [3] | [17] | [4] | [5] | [6] | [19] | [9] | [10] | [16]
active: [12] 4.46 µM | [8] 4.83 µM

CC(C)N1C(=O)c2ccccc2NS1(=O)=O
inactive: [1] | [11] | [2] | [3] | [4] | [14] | [5] | [6] | [19] | [9] | [16]
